Measured values from PubChem BioAssay AID1159580 (chemical genetic matrix, 2015).
About 2,000 (36%) of roughly 5,500 compounds were called active. Inconclusive results (about 18%) are left out. No stated cut-off is given here; in the data, active means normalized growth mostly below about 0.91 (no sharp cut-off); inconclusive means no clear call, values can overlap the other calls; inactive means mostly above about 0.92. The list shows a part of the results.

Test: chemical genetic growth profiling, strain panel (AID 1159580);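 further: tested at 20 µM; growth read once vehicle control cultures reached saturation at 30 °C; 1 = growth at the plate median or of vehicle wells; lower values mean less growth of the strain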
Conditions: S. cerevisiae deletion strains, growth OD
[1] = locus YAR019C, strain CDC15, hits give low values
[2] = locus YBL105C, strain PKC1, hits give low values
[3] = locus YBR135W, strain CKS1, hits give low values
[4] = locus YBR136W, strain MEC1, hits give low values
[5] = locus YBR160W, strain CDC28, hits give low values
[6] = locus YDL017W, strain CDC7, hits give low values
[7] = locus YDL028C, strain MPS1, hits give low values
[8] = locus YDL101C, strain DUN1, hits give low values
[9] = locus YDL108W, strain KIN28, hits give low values
[10] = locus YDL132W, strain cdc53, hits give low values
[11] = locus YDL214C, strain PRR2, hits give low values
[12] = locus YDR052C, strain DBF4, hits give low values
[13] = locus YDR054C, strain cdc34, hits give low values
[14] = locus YDR226W, strain ADK1, hits give low values
[15] = locus YDR477W, strain SNF1, hits give low values
[16] = locus YER123W, strain YCK3, hits give low values
[17] = locus YER133W, strain GLC7, hits give low values
[18] = locus YFL009W, strain cdc4, hits give low values
[19] = locus YFL029C, strain CAK1, hits give low values
[20] = locus YFR003C, strain YPI1, hits give low values
[21] = locus YFR019W, strain FAB1, hits give low values
[22] = locus YFR028C, strain CDC14, hits give low values
[23] = locus YGR040W, strain KSS1, hits give low values
[24] = locus YGR052W, strain FMP48, hits give low values
[25] = locus YGR092W, strain DBF2, hits give low values
[26] = locus YHR030C, strain SLT2, hits give low values
[27] = locus YHR079C, strain IRE1, hits give low values
[28] = locus YHR082C, strain KSP1, hits give low values
[29] = locus YHR205W, strain SCH9, hits give low values
[30] = locus YIL147C, strain SLN1, hits give low values
[31] = locus YJL095W, strain BCK1, hits give low values
[32] = locus YJL128C, strain PBS2, hits give low values
[33] = locus YJL157C, strain FAR1, hits give low values
[34] = locus YJR016C, strain ILV3, hits give low values
[35] = locus YJR066W, strain TOR1 (second series), hits give low values
[36] = locus YJR066W, strain TOR1, hits give low values
[37] = locus YKL048C, strain ELM1, hits give low values
[38] = locus YKL067W, strain YNK1, hits give low values
[39] = locus YKL101W, strain HSL1, hits give low values
[40] = locus YKL193C, strain SDS22, hits give low values
[41] = locus YKL203C, strain TOR2, hits give low values
[42] = locus YLR113W, strain HOG1, hits give low values
[43] = locus YLR133W, strain CKI1, hits give low values
[44] = locus YLR403W, strain SFP1, hits give low values
[45] = locus YML070W, strain DAK1, hits give low values
[46] = locus YMR001C, strain CDC5, hits give low values
[47] = locus YMR205C, strain PFK2 (second series), hits give low values
[48] = locus YMR277W, strain FCP1, hits give low values
[49] = locus YNL006W, strain LST8, hits give low values
[50] = locus YNL020C, strain ARK1, hits give low values
[51] = locus YNL161W, strain CBK1, hits give low values
[52] = locus YNL183C, strain NPR1, hits give low values
[53] = locus YNL207W, strain RIO2, hits give low values
[54] = locus YNL222W, strain SSU72, hits give low values
[55] = locus YNL307C, strain MCK1 (second series), hits give low values
[56] = locus YOL078W, strain AVO1, hits give low values
[57] = locus YOL136C, strain PFK27, hits give low values
[58] = locus YOR061W, strain CKA2, hits give low values
[59] = locus YOR119C, strain RIO1, hits give low values
[60] = locus YOR231W, strain MKK1, hits give low values
[61] = locus YOR329C, strain SCD5, hits give low values
[62] = locus YPL031C, strain PHO85, hits give low values
[63] = locus YPL153C, strain RAD53, hits give low values
[64] = locus YPL204W, strain HRR25, hits give low values
[65] = locus YPL209C, strain IPL1, hits give low values
[66] = locus YPL256C, strain CLN2, hits give low values
[67] = locus YPR025C, strain CCL1, hits give low values
[68] = locus YPR106W, strain ISR1, hits give low values
[69] = locus YPR111W, strain DBF20, hits give low values
[70] = strain NNK1, hits give low values
[71] = strain TSCII, hits give low values

Measured: normalized growth

COc1ccc(-c2csc(-c3cccnc3)n2)cc1
active: [26] 0.849
inactive: [1] 0.96 | [2] 0.966 | [3] 0.957 | [4] 0.958 | [5] 0.963 | [6] 0.961 | [7] 0.965 | [8] 0.951 | [9] 0.958 | [10] 0.961 | [11] 0.909 | [12] 0.973 | [13] 0.945 | [14] 0.946 | [15] 0.894 | [16] 0.847 | [17] 0.888 | [18] 0.954 | [19] 0.949 | [20] 0.947 | [21] 0.86 | [22] 0.949 | [23] 0.858 | [24] 0.993 | [25] 0.828 | [27] 0.889 | [28] 0.954 | [29] 0.955 | [30] 0.961 | [31] 0.884 | [32] 0.966 | [33] 0.914 | [34] 0.955 | [35] 0.857 | [36] 0.891 | [37] 0.958 | [38] 0.912 | [39] 0.928 | [40] 0.948 | [41] 0.904 | [42] 1.01 | [43] 0.915 | [44] 0.877 | [45] 0.912 | [46] 0.959 | [47] 0.907 | [48] 0.95 | [49] 0.968 | [50] 0.903 | [51] 0.963 | [52] 0.882 | [53] 0.949 | [54] 0.953 | [55] 0.888 | [56] 0.948 | [57] 0.915 | [58] 0.929 | [59] 0.948 | [60] 0.906 | [61] 0.957 | [62] 0.876 | [63] 0.883 | [64] 0.852 | [65] 0.963 | [66] 0.901 | [67] 0.958 | [68] 0.958 | [69] 0.956 | [70] 0.957 | [71] 0.952

Brc1ccc(-c2csc(-c3cccnc3)n2)cc1
inactive: [2] 0.921 | [3] 0.898 | [4] 0.913 | [5] 0.904 | [6] 0.906 | [7] 0.916 | [9] 0.904 | [11] 0.741 | [20] 0.904 | [24] 0.704 | [27] 0.637 | [28] 0.695 | [29] 0.643 | [30] 0.899 | [32] 0.951 | [33] 0.735 | [36] 0.545 | [37] 0.835 | [39] 0.784 | [43] 0.767 | [45] 0.704 | [50] 0.751 | [54] 0.902 | [55] 0.702 | [57] 0.709 | [58] 0.792 | [60] 0.647 | [68] 0.903 | [69] 0.918
active: [1] 0.879 | [8] 0.887 | [10] 0.854 | [12] 0.894 | [13] 0.847 | [14] 0.884 | [15] 0.624 | [16] 0.606 | [17] 0.561 | [18] 0.867 | [19] 0.872 | [21] 0.677 | [22] 0.875 | [23] 0.59 | [25] 0.456 | [26] 0.519 | [31] 0.305 | [34] 0.878 | [35] 0.603 | [38] 0.733 | [40] 0.864 | [41] 0.506 | [42] 0.655 | [44] 0.563 | [46] 0.88 | [47] 0.719 | [48] 0.873 | [49] 0.894 | [51] 0.893 | [52] 0.55 | [53] 0.846 | [56] 0.866 | [59] 0.54 | [61] 0.883 | [62] 0.533 | [63] 0.449 | [64] 0.46 | [65] 0.893 | [66] 0.679 | [67] 0.894 | [70] 0.871 | [71] 0.86
